Among the data in PubChem BioAssay AID463173 (ICCB-Longwood Screening Facility, Harvard Medical School, 2010) are survival values, retold here.

The structures appear in SMILES notation. The campaign covered roughly 52,000 compounds. About 1,700 (3.3%) were called active. This excerpt belongs to a sample that is enriched for actives. Unmarked numbers belong to inactive results. Rule as the data show it: active = survival mostly below about 52% (no sharp cut-off); inactive = mostly above about 56%.

The test system of this test is Wild type. The experiment in a line: growth inhibition of S. aureus wild type versus tarO mutant, primary screen, teichoic acid synthesis inhibitors, RN4220, OD600 (AID 463173). As to conditions: S. aureus RN4220 wild type/DeltatarO growth, OD600, 18 h, stronger effect = lower value, screened at 18.75 µg/mL (by protocol).
In the case of `CCOc1ccc(NC(=O)N(Cc2c[nH]c3ccccc23)C2CCCCC2)cc1`, the survival is 79%.

In the case of `COc1ccc(-n2c(=O)c3ccccc3n(CC(=O)Nc3ccccc3OC)c2=O)cc1`, the survival was 89%.

In the case of `COc1ccccc1CNc1nc(-c2ccco2)nn1C(=O)c1cc(OC)c(OC)c(OC)c1`, the survival was 69%.

`Cc1ccc(S(=O)(=O)C(CNC(=O)c2ccc(C(F)(F)F)cc2)c2ccco2)cc1` (stereo unspecified): the survival was 134%.

In the case of `CC(C)(C)C(=O)Nc1cccc(-c2cn3cccnc3n2)c1`, the survival is 70%.

In the case of `COc1ccc(OC)c(NC(=O)c2nc(S(=O)(=O)Cc3ccc(F)cc3)ncc2Cl)c1`, the survival is -3% (active).

Take `COc1cc(CNc2ccc3[nH]c(=O)[nH]c3c2)cc(Br)c1OCc1ccc(F)cc1`: the survival was 117%.

As for `Cc1nonc1C(=O)NCC(=O)O`, the survival was 91%.

Regarding `CCOC(=O)c1ccc2oc(=O)n(Cc3ccccc3)c2c1`, the survival was 68%.

In the case of `CN1CCN(C(c2ccccc2)c2sc3nc(-c4ccco4)nn3c2O)CC1` (stereo unspecified), the survival is 59%.

As for `COc1ccc(C(=O)N(Cc2cc(OC)c(OC)c(OC)c2)C2CCS(=O)(=O)C2)cc1Cl` (stereo unspecified), the survival is 86%.

Regarding `Cc1ccc2nc(NCc3ccccc3Cl)c3nnnn3c2c1`, the survival was 94%.

Turning to `CC(C)c1ccc2oc(-c3ccc(NC(=O)c4cccc(Br)c4)cc3)nc2c1`, the survival was 70%.

Consider `O=C(Cc1ccccc1)Nc1sc2c(c1C(=O)Nc1cccc(Cl)c1)CCCCC2`, for which the survival was 91%.

Turning to `Cc1ccccc1OCCCCn1c(CCNC(=O)C(C)(C)C)nc2ccccc21`, the survival was 65%.

Consider `Cc1nn2c(C)c(C(=O)NCC(C)c3ccccc3)cnc2c1-c1ccccc1` (stereo unspecified), for which the survival was 75%.

In the case of `CCc1ccccc1N(CC)C(=O)c1cc2c(s1)-c1ccccc1SC2`, the survival was -1% (active).

Turning to `COCCNc1ccc2cc(S(=O)(=O)N3CCCCC3)ccc2n1`, the survival is 56%.

For `O=C(Cn1nnc(-c2ccccc2)n1)N1CCCCC1`, the survival was 109%.

Take `COc1ccc(Cc2nnc(C(=O)NCCCN3CCN(c4ccccc4F)CC3)o2)cc1OC`: the survival was 87%.

On to `Cn1c(=O)c(=O)n(C)c2cc(N3CCOCC3)c(NS(=O)(=O)c3ccc(Cl)cc3)cc21`, for which the survival is -3% (active).

For the compound `CSc1ccc(CCNC(=O)c2cc(C)nc3c2c(C)nn3-c2ccccc2)cc1`, the survival is 124%.

As to `COc1ccc(NC(=O)Cn2c(=O)n(CCC(=O)NCCc3ccc(OC)c(OC)c3)c(=O)c3ccccc32)cc1Cl`, the survival is 92%.

`CC1CCN(c2ccc(NC(=O)c3cccc(Cl)c3)cc2C(=O)O)CC1`: the survival was 76%.

Regarding `COc1ccc(CNC(=O)c2ccc3nc(CCc4ccccc4)oc3c2)cc1OC`, the survival was 71%.

Regarding `O=C(NCc1ccccc1Cl)c1ccc(Cn2c(SCc3ccccc3)nc3cccnc32)cc1`, the survival was 68%.

Regarding `COC(=O)c1c(NC(=O)CCCOc2ccc(C(C)(C)C)cc2)sc2c1C(C(=O)OC)CC2` (stereo unspecified), the survival is -2% (active).

Consider `COc1cc(C(=O)OCc2cc(=O)n3nc(C(C)C)sc3n2)cc(OC)c1OC`, for which the survival was 78%.

For the compound `Cc1ccc(CNC(=O)CN2N=C(c3ccc(C)cc3)CCC2=O)cc1`, the survival is 80%.

For the compound `Cc1ccc(Cl)cc1N1CCN(C(=O)C2CCN(Cc3nc(-c4cccc(Cl)c4)oc3C)CC2)CC1`, the survival is -4% (active).

As to `CCCCn1c(SCc2ccccc2C)nc2ccsc2c1=O`, the survival is 136%.

On to `CCOC(=O)c1sc2cccc(F)c2c1S(=O)(=O)NCc1ccccc1Cl`, for which the survival was 130%.

As to `CCN(C(=O)Cn1nc(Cc2cccnc2)c2ccccc2c1=O)c1cc(C)ccc1C`, the survival was 83%.

`Cc1ccc(-c2noc(-c3ccc(N4CCN(C)CC4)c([N+](=O)[O-])c3)n2)cc1`: the survival is 85%.

Take `COc1ccc2cc3cc(C(=O)Nc4cc(C)c(Cl)cc4OC)oc3nc2c1`: the survival is 88%.

As for `CCN1C(=O)c2ccccc2S(=O)c2ccc(C(=O)N3CCN(c4ccccc4)CC3)cc21` (stereo unspecified), the survival is 83%.

Turning to `Cc1ccc(OCCn2c(CCNC(=O)C3CCCCC3)nc3ccccc32)cc1`, the survival was 65%.

Take `CCCOc1ccc(OC(=O)c2sc3ncn(Cc4cccc(F)c4)c(=O)c3c2C)cc1`: the survival was 56%.

Regarding `CCn1c(C(=O)N2CCC(C(=O)N3CCN(c4ccc(OC)cc4)CC3)CC2)cc2sccc21`, the survival was 62%.

As to `O=C(NCCCN1CCN(c2ccccc2F)CC1)c1nnc(Cc2ccc(Cl)cc2Cl)o1`, the survival was 77%.

As to `Cc1ccc2nc(-c3c[nH]c4ccccc34)c(Nc3ccc(F)cc3)n2c1`, the survival was 72%.

In the case of `Cc1cccc(C)c1OC(=O)CSc1nnc(-c2cccs2)o1`, the survival is 83%.

In the case of `CCCn1c(NCc2ccc(N(CC)CC)cc2)nc2ccccc21`, the survival is 0% (active).

With `CC1=C(C(=O)NCCc2ccc(Cl)cc2)C2(CCCCC2)OC1=O`, the survival was 73%.

Consider `CCN(CC)C(=O)C1=C(C)Nc2nc3ccccc3n2C1c1ccc(Br)cc1` (stereo unspecified), for which the survival was 80%.

In the case of `CCCN(CCC)C(=O)CSc1c2c(nc3ccc(Cl)cc13)CCCC2`, the survival was 52%.

`Cc1ccccc1Nc1c(-c2ccc(Cl)s2)nc2cccc(C)n12`: the survival was 80%.

On to `COc1ccc(NC(=O)N(Cc2ccco2)C2CCN(C(C)=O)CC2)c(OC)c1`, for which the survival is 85%.

Turning to `CCCCSCCCNC(=O)c1cc(-c2cccnc2)nc2ccc(S(=O)(=O)N3CCC(C)CC3)cc12`, the survival was 89%.

As for `CN(C)CC(O)C1CCOC(C)(C)C1` (stereo unspecified), the survival was 111%.

In the case of `Cc1cccc(OC(=O)c2cc(-c3ccc4c(c3)OCCO4)on2)c1`, the survival is -7% (active).

Turning to `COc1ccc(CCNC(=O)c2cc(C)nc3c2c(C)nn3-c2ccccc2)cc1OC`, the survival is 76%.

For the compound `CCc1ccc(NC(=O)CSc2nc3c(sc4ccccc43)c(=O)n2CCN(CC)CC)cc1`, the survival was 73%.

`CC(C)(C)OC(=O)N1CCC(c2c(C(=O)NCc3ccccn3)cnn2-c2ccccc2Cl)CC1`: the survival is -6% (active).

With `O=C(CSc1nc(=O)n(Cc2ccco2)c2c1CCC2)Nc1ccccc1C(F)(F)F`, the survival is 138%.

Consider `CNC(=O)c1c(NC(=O)c2ccc(S(=O)(=O)N3CCC(C)CC3)cc2)sc2c1CCC2`, for which the survival is 129%.

Consider `Cc1ccc(NS(=O)(=O)c2ccc3nc(-c4ccccc4)[nH]c3c2)cc1Cl`, for which the survival was 1% (active).

On to `CC1CCN(c2nc3c(-c4cccc(Br)c4)nnn3c3ccccc23)CC1`, for which the survival was 85%.

`COCCCNC(=O)CSC1=Nc2ccccc2C2=NC(CCC(=O)NCc3ccccc3OC)C(=O)N12` (stereo unspecified): the survival is 73%.

With `COc1ccc(N2CC(C(=O)NC3=NCCS3)CC2=O)cc1` (stereo unspecified), the survival was 102%.

Regarding `COc1ccc(CCNc2ncnc3c2cnn3-c2ccc(C)cc2)cc1`, the survival was 71%.

For the compound `CCOC(=O)c1ccc(N2C(=O)c3n[nH]c(-c4ccco4)c3C2c2ccc(F)cc2)cc1` (stereo unspecified), the survival was 9% (active).

As to `CCOC(=O)c1c(C)oc2nc(C)nc(N3CCN(c4ccc(OC)cc4)CC3)c12`, the survival is 68%.

Turning to `Cc1nn(C(C)(C)C)c(OC(=O)C(C)(C)C)c1Sc1ccccc1`, the survival is -9% (active).

In the case of `CCn1c2c(c(=O)n3ncc(C(=O)Nc4ccc(OC(F)(F)F)cc4)c13)CN(Cc1ccc(OC)cc1)CC2`, the survival was 83%.

Turning to `COc1ccccc1NC(=O)N1c2ccccc2Sc2ccccc21`, the survival was -1% (active).

In the case of `CC(=O)N1CCC(N(Cc2ccc(C)o2)C(=O)Nc2ccc(C)cc2)CC1`, the survival is 70%.

As to `O=C(Nc1cccc(C(F)(F)F)c1)N1CC2CCCN2c2ccccc21` (stereo unspecified), the survival was 55%.

Regarding `CCOC(=O)c1cnc2c(C)cccc2c1Nc1ccc(OC(C)C)cc1`, the survival is 3% (active).

On to `CCC(Oc1ccccc1F)C(=O)Nc1cc(-c2ccccc2)no1` (stereo unspecified), for which the survival was 66%.

Regarding `COc1cccc(C2CC(=O)Nc3c2c(=O)n(C)c2nc4ccccc4n32)c1OC` (stereo unspecified), the survival was 67%.

As for `COc1cccc(OCC(=O)NC2CC(=O)N(c3cccc(OC)c3)C2)c1` (stereo unspecified), the survival was 124%.

As to `Cc1cccc(CNC(=O)c2cnc3c(-c4cccc(C)c4)c(C)nn3c2C)c1`, the survival was -1% (active).

Regarding `O=C(Nc1ccc2[nH]c(=O)c(=O)[nH]c2c1)c1cccc(F)c1`, the survival was 140%.

In the case of `COC(=O)CCN(C(=O)C1CCN(S(=O)(=O)c2c(C)noc2/C=C/c2ccccc2F)CC1)c1ccccc1`, the survival is 126%.

As to `O=C(C1CCN(c2ncnc3c2nc2n3CCCCC2)CC1)N1CCN(c2cccc(Cl)c2)CC1`, the survival was 57%.

As to `Cc1ccc(-n2nnnc2CNC(=O)c2cc(C(F)(F)F)cc(C(F)(F)F)c2)cc1C`, the survival is -3% (active).

`CCc1nc(Nc2ccc(F)c(Cl)c2)c2c3c(sc2n1)CCCC3`: the survival is -1% (active).

For the compound `CC(C)OC(=O)Cn1c(C2CC2)nc2ccccc2c1=O`, the survival is 115%.

Consider `O=C(NCC1CCCCC1)C1CCCN1C(=O)NC1CCCCC1` (stereo unspecified), for which the survival was 106%.

For `Cc1ccc(C(=O)Nc2ccc(-c3nc4ccccc4s3)cc2C)cc1C`, the survival is 73%.

With `COC(=O)c1ccc(NC(=O)NC(C)c2c(-n3cccc3)sc(C)c2C)cc1` (stereo unspecified), the survival is 89%.

With `Cc1ccc(-c2nc(Cn3c(=O)cc(-c4ccccc4)c4c(C)nn(C)c43)c(C)o2)cc1`, the survival was 120%.

In the case of `CCOc1ccc(-c2cc(CCCC(=O)NCCc3cc(OC)c(OC)c(OC)c3)no2)cc1`, the survival was 59%.

In the case of `CCc1cccc(NC(=O)CCn2nc(C)cc2C)c1`, the survival was 77%.

Regarding `Cc1cc(C)cc(NC(=O)CSc2nc3c(cnn3-c3ccc(F)cc3)c(=O)[nH]2)c1`, the survival was 65%.
